Drawing on ChEMBL document CHEMBL2218924, “A broad activity screen in support of a chemogenomic map for kinase signalling research and drug discovery” (Biochem J, 2013), this text covers residual activity for six molecules.

In general, residual activity refers to the signal under treatment as a percentage of the control signal.

The target in test [1] is T1, Muscle, skeletal receptor tyrosine-protein kinase (Homo sapiens) (UniProt O15146).
T1 sequence (whole entry): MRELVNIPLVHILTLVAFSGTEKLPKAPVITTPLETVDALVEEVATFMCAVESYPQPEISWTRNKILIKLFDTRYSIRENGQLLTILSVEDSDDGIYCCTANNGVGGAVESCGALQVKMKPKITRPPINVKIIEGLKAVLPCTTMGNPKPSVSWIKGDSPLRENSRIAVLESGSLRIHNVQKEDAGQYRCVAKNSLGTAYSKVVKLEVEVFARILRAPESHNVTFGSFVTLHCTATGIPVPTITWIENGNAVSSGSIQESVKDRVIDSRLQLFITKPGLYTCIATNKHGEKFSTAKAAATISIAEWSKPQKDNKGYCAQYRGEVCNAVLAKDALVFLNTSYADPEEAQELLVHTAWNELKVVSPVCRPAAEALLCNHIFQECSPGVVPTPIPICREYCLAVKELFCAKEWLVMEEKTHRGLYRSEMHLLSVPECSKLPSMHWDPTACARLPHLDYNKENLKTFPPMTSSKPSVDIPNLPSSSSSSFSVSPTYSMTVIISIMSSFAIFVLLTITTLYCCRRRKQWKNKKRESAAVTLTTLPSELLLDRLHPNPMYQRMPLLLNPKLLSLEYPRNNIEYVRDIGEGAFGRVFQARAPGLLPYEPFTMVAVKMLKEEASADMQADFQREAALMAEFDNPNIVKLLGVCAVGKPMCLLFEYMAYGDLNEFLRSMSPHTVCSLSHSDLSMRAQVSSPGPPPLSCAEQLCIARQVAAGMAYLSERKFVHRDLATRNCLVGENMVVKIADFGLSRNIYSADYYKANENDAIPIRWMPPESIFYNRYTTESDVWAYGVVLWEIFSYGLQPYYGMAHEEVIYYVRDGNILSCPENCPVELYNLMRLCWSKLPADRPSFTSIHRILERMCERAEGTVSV
Particulars: at 1 µM.

The target of test [2] is T1, Muscle, skeletal receptor tyrosine-protein kinase (Homo sapiens). Particulars: at 10 µM.
Test [3] addresses T2, Serine/threonine-protein kinase Nek11 (Homo sapiens) (UniProt Q8NG66).
T2 sequence (whole entry): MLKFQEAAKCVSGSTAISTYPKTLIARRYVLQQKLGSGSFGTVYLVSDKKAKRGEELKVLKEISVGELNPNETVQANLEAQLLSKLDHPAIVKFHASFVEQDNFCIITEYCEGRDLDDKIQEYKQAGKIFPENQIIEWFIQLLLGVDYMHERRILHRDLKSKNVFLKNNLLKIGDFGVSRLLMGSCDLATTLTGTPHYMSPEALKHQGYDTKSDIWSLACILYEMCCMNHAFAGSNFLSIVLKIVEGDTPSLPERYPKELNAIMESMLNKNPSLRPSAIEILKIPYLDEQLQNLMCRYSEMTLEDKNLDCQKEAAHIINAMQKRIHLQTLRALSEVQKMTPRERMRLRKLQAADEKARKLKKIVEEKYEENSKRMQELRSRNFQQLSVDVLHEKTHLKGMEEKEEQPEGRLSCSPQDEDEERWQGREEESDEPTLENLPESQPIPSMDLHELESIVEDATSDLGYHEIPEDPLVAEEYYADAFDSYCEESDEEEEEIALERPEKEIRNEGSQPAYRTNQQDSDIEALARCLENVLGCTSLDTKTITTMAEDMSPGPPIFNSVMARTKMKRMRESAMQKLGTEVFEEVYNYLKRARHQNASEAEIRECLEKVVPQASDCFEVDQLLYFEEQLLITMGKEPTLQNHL
Particulars: at 1 µM.

In test [4] the target is T2, Serine/threonine-protein kinase Nek11 (Homo sapiens). The note with it: at 10 µM.
Test [5] has as its target T3, Serine/threonine-protein kinase Nek2 (Homo sapiens) (UniProt P51955).
T3 sequence (whole entry): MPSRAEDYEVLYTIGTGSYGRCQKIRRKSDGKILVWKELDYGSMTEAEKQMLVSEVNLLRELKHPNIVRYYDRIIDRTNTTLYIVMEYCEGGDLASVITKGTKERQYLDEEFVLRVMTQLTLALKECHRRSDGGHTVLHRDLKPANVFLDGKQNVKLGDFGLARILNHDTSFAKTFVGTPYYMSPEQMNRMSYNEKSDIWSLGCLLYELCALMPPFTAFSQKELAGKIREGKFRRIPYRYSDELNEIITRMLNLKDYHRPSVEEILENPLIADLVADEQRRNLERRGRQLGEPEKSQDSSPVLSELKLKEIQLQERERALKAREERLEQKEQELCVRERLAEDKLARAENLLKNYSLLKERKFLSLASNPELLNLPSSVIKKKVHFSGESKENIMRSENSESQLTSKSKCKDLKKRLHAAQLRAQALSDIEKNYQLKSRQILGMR
Particulars: at 10 µM.

The target in test [6] is T4, Serine/threonine-protein kinase Nek3 (Homo sapiens) (UniProt P51956).
T4 sequence (whole entry): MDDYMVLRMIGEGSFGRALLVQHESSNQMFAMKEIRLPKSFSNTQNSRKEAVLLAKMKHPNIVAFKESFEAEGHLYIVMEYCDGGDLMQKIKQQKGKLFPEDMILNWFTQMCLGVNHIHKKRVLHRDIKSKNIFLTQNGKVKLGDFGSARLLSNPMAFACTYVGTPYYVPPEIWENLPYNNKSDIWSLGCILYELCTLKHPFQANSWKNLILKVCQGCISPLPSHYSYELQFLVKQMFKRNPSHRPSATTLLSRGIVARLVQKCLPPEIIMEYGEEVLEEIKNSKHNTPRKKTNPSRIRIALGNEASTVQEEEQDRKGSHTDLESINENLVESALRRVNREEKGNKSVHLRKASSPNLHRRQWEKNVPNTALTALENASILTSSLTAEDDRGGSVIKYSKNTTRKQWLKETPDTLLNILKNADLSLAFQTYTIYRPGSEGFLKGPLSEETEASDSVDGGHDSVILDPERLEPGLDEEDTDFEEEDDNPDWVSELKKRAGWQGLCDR
Particulars: at 1 µM.

Test [7] concerns the target T4, Serine/threonine-protein kinase Nek3 (Homo sapiens). Particulars: at 10 µM.
Test [8] deals with Serine/threonine-protein kinase tousled-like 2 (Homo sapiens) (UniProt Q86UE8). The note with it: at 1 µM.
Serine/threonine-protein kinase tousled-like 2 (Homo sapiens), sequence (Q86UE8 whole entry, looked up): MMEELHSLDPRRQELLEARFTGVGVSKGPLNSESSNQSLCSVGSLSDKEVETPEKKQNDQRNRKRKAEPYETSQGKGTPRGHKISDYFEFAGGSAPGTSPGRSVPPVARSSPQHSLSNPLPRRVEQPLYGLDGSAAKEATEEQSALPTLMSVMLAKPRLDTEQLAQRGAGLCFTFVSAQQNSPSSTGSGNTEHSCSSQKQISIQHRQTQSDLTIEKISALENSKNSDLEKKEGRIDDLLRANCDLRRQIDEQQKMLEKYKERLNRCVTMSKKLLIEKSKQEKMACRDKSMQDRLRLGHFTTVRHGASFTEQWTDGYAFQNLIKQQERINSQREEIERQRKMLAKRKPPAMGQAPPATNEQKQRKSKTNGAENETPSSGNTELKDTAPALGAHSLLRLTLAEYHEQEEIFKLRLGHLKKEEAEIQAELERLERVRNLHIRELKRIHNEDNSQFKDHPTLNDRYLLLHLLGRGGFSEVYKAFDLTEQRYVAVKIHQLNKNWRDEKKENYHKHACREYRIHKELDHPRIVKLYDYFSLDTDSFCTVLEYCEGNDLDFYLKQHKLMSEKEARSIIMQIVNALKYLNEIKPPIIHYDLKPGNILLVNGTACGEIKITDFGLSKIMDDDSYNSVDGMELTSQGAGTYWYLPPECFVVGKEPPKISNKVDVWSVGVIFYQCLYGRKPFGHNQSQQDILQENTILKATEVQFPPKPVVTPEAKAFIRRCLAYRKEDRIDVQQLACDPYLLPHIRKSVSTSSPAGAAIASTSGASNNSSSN
The target is the same in test [9]. The note with it: at 10 µM.
The target of test [10] is T5, Testis-specific serine/threonine-protein kinase 1 (Homo sapiens) (UniProt Q9BXA7).
T5 sequence (whole entry): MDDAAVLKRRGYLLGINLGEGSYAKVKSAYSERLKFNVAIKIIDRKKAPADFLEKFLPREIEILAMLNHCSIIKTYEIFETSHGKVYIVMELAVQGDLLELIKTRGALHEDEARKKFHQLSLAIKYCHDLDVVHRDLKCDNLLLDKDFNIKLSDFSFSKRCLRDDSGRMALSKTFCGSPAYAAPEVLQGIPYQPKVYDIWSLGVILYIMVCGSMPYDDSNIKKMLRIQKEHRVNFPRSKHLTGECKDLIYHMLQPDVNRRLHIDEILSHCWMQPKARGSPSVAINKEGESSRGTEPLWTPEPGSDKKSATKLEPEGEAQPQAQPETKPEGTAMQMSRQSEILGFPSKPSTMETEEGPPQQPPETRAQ
The note with it: at 1 µM.

Test [11] has as its target T5, Testis-specific serine/threonine-protein kinase 1 (Homo sapiens). The note with it: at 10 µM.
Test [12] concerns the target T6, Tyrosine-protein kinase Tec (Homo sapiens) (UniProt P42680).
T6 sequence (whole entry): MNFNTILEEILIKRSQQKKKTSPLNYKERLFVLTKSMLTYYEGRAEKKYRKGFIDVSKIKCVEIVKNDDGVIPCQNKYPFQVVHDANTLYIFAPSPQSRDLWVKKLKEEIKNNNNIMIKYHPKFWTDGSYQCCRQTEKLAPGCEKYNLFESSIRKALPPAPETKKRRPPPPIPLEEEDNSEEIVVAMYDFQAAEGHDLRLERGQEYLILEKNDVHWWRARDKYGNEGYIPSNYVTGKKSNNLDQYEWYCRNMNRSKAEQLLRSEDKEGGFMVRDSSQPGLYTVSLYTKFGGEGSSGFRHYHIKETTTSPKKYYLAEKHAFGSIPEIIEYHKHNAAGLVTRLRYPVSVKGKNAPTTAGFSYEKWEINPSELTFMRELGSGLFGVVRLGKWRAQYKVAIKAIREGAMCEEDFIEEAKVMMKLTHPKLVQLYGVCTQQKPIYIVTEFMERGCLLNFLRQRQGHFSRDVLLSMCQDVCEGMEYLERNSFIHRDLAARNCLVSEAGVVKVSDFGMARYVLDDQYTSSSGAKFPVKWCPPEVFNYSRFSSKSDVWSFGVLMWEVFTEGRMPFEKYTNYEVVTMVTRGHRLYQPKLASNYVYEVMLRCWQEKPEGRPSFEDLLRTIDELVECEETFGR
The note with it: at 1 µM.

Test [13] addresses T6, Tyrosine-protein kinase Tec (Homo sapiens). The note with it: at 10 µM.
In test [14] the target is Angiopoietin-1 receptor (Homo sapiens) (UniProt Q02763). Particulars: at 1 µM.
Angiopoietin-1 receptor (Homo sapiens), sequence (Q02763 whole entry): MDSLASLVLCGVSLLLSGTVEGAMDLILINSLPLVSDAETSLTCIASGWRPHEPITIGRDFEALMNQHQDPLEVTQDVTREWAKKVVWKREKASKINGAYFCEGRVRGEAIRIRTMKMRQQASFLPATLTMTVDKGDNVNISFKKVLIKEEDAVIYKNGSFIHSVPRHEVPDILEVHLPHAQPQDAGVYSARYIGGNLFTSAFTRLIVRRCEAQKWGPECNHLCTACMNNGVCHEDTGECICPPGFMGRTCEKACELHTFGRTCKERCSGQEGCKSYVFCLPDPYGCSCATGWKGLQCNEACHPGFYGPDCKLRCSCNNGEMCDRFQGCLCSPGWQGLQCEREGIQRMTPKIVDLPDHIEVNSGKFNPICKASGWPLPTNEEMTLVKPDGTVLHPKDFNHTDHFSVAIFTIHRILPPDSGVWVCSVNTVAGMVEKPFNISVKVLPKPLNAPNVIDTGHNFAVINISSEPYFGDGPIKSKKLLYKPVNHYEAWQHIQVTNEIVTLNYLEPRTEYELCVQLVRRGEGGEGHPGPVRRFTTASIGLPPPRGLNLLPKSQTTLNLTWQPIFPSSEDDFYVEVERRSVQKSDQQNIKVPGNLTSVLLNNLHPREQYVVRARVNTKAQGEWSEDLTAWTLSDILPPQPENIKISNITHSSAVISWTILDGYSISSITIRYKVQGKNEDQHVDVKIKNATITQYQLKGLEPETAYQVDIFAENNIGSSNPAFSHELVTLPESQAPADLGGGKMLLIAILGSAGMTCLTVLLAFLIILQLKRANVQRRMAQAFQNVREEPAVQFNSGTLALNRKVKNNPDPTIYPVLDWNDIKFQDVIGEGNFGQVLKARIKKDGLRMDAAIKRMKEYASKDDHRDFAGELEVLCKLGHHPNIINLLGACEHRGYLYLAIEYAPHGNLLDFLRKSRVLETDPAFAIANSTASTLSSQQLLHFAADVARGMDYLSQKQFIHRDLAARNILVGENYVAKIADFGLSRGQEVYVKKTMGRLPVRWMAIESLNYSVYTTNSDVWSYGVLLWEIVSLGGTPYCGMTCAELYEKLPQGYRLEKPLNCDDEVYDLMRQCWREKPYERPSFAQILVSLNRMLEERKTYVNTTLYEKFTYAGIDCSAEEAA
Test [15] shares this target. The note with it: at 10 µM.
In test [16] the target is High affinity nerve growth factor receptor (Homo sapiens) (UniProt P04629). Particulars: at 1 µM.
High affinity nerve growth factor receptor (Homo sapiens), sequence (P04629 33-796 limits assumed): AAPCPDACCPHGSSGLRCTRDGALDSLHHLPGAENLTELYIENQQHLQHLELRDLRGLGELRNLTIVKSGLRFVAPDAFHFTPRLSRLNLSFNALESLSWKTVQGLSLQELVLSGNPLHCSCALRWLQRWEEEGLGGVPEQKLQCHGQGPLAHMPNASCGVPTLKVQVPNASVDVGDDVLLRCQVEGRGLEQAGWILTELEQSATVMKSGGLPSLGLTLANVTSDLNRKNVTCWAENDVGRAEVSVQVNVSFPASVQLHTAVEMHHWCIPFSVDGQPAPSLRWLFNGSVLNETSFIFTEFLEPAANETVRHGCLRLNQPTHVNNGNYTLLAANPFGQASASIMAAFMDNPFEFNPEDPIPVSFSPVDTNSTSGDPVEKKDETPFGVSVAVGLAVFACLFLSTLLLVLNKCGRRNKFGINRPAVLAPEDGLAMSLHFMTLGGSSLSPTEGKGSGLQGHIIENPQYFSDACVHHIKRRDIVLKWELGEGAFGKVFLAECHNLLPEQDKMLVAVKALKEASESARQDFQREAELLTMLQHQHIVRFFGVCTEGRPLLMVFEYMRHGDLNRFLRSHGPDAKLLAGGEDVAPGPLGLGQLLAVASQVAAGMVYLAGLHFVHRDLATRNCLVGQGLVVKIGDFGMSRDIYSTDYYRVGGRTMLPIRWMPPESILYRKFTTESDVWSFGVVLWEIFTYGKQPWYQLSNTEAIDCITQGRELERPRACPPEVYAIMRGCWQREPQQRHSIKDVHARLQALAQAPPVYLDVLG
Test [17] shares this target. The note with it: at 10 µM.
For test [18], the target named is BDNF/NT-3 growth factors receptor (Homo sapiens) (UniProt Q16620). Particulars: at 1 µM.
BDNF/NT-3 growth factors receptor (Homo sapiens), sequence (Q16620 32-822 limits assumed): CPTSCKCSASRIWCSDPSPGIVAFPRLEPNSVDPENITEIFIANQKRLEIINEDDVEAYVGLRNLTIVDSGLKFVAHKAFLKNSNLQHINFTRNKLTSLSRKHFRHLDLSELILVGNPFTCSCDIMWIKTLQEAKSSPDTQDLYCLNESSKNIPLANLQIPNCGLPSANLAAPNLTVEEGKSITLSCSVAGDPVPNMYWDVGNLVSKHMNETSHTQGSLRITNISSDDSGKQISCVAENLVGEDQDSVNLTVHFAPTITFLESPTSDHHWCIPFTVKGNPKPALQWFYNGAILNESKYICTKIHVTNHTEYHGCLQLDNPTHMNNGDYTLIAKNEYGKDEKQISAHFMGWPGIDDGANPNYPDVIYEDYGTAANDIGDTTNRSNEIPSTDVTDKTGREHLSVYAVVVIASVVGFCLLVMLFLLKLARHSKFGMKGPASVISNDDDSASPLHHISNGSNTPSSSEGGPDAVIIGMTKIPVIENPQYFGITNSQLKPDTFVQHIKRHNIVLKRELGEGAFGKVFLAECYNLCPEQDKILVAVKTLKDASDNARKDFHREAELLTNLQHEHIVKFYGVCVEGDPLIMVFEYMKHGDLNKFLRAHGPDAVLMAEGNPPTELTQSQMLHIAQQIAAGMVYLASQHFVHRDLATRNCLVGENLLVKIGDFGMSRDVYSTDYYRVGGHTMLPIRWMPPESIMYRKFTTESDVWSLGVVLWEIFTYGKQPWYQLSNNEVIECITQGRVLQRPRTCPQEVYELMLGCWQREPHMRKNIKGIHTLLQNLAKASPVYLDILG
Test [19] deals with T3, Serine/threonine-protein kinase Nek2 (Homo sapiens). The note with it: at 1 µM.
For test [20], the target named is T7, Testis-specific serine/threonine-protein kinase 2 (Homo sapiens) (UniProt Q96PF2).
T7 sequence (whole entry): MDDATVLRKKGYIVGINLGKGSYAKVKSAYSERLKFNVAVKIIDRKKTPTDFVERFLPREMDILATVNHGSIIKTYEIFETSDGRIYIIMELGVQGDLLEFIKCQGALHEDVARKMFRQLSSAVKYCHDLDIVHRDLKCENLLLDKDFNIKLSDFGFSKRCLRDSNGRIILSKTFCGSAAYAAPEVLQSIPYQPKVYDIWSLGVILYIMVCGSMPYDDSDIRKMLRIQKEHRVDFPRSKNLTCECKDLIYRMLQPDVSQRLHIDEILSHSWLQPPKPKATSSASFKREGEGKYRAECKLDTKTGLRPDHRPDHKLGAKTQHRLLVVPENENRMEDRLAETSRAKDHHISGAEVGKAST
Particulars: at 10 µM.

On to `O=C(CCCc1ccc(-c2ccccc2F)cc1)Nc1ccc(O)cc1`, for which the residual activity stood at 96% in [1]; 84% in test [2]; 67% in test [3]; 60% in [4]; 106% in test [5]; 89% in [6]. The residual activity in test [7] amounted to 103%; in test [8] it was 103%; in [9], 95%; in [10], 103%; in test [11] it was 99%; in test [12] it was 93%. Also, the residual activity in [13] worked out at 79%; in test [14], 83%; in [15] it was 96%; in test [16] it was 102%; in test [17], 54%; in test [18] it was 93%.
For the molecule `Nc1n[nH]c2nc3ccccc3nc12`, the residual activity in test [1] stood at 76%; in test [2], 87%; in test [3] it was 70%; in test [4], 80%; in [19], 115%; in test [5] it was 81%. For the same molecule, the residual activity in test [6] was 80%; in test [7], 83%; in [8], 91%; in test [9], 81%; in test [10] it was 85%; in test [11], 87%. Further, the residual activity came out at 71% in test [20]; 81% in [12]; 86% in test [13]; 86% in test [16]; 67% in [17]; 84% in [18].
In the case of `CSc1nc(-c2ccc(F)cc2)c(-c2ccnc(NC(C)c3ccccc3)c2)[nH]1` (stereo not given), the residual activity in [1] came out at 98%; in test [2] it was 81%; in test [3] it was 83%; in [4], 54%; in [19], 99%; in test [5] it was 102%. For the same molecule, the residual activity in test [6] worked out at 95%; in test [7], 90%; in test [20], 101%; in [13], 63%; in [14], 91%; in test [15] it was 41%. For the same molecule, the results for the residual activity in test [17] and in test [18] were 39% and 3%, respectively.
As for `CCCCc1c(-c2ccc(O)cc2)[nH]c2nccnc12`, the residual activity in test [1] amounted to 81%; in [2], 62%; in test [3] it was 80%; in [4] it was 88%; in [6] it was 88%; in [7], 79%. In addition, the residual activity in test [8] was 91%; in [9], 80%; in test [10], 58%; in test [11], 59%; in test [20], 85%; in [16], 61%. In addition, the values for the residual activity in test [17] and in test [18] were 12% and 67%, respectively.
Turning to `CC(C)c1nn(-c2c(Cl)cccc2Cl)c2nc(Cc3ccc(OCCO)cc3)[nH]c(=O)c12`, the residual activity is 96% in test [1]; 87% in test [2]; 63% in test [3]; 70% in [4]; 90% in test [19]; 87% in test [5]. In addition, the residual activity was 86% in [6]; 89% in test [7]; 80% in test [8]; 37% in test [9]; 91% in test [10]; 94% in test [11]. For the same molecule, the residual activity in test [20] came out at 79%; in test [12] it was 90%; in [13] it was 85%; in [15], 86%; in test [16], 87%; in test [17], 74%.
Consider `O=C1NC(=O)C(c2cn(CCCn3ccnc3)c3ccccc23)=C1Nc1ccccc1`, for which the residual activity in test [1] turned out to be 77%; in [2], 65%; in test [3], 59%; in test [4] it was 44%; in test [6], 110%; in test [7] it was 104%. The residual activity in [8] stood at 44%; in test [9], 7%; in test [14], 55%; in test [15], 32%; in test [16], 1%; in test [17], 9%. Besides, the residual activity in test [18] is 44%.
